MOR-DOR ag – agonists of OPRM1-OPRD1 heterodimerization, primary screen, cell-based, luminescence | activation, % at 9.3 µM | AID 504326, 2011 | cells | Mu-type opioid receptor (Homo sapiens) + Delta-type opioid receptor (Homo sapiens), … | hit rate 0.3% among 340,000; in the data active = activation above about 18%;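 also: 0% = vehicle-treated cells and 100% = reference agonist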
Target sequence (P35372 whole entry, looked up): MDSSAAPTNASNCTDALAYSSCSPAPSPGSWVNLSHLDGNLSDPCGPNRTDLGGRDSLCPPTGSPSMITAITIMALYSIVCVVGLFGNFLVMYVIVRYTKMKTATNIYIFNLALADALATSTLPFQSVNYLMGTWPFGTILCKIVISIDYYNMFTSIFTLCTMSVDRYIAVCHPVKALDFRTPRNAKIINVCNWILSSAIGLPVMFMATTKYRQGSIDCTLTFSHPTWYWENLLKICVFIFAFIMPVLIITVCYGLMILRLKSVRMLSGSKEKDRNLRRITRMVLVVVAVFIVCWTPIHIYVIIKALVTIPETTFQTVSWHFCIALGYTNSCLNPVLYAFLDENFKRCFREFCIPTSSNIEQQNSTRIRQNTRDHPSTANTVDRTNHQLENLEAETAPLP
Target sequence (P41143 whole entry, looked up): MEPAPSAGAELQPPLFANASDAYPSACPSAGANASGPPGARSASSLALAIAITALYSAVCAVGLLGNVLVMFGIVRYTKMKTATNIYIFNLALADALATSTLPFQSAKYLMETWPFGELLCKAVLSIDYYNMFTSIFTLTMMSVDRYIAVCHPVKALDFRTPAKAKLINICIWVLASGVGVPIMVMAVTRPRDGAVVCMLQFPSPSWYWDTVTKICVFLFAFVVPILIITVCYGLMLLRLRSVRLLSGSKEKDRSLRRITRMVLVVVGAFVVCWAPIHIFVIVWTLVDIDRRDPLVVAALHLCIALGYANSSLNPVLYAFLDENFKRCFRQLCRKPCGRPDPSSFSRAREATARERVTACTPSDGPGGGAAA
HTR5A inv ctr – HTR5A inverse agonists in luminescence cell assay, primary screen, counter-screen for OPRM1-OPRD1 heterodimer inverse agonist project, full-deck HTS; hit rate 0.083% among 340,000; HTR5A cell line, inverse agonism; inhibition, % at 9.3 µM; 5-hydroxytryptamine receptor 5A (Homo sapiens), P47898; in the data active = inhibition mostly above about 23%, no sharp cut-off; inactive = mostly below about 18%;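 also: 0% = cells with DMSO and 100% = no-cell wells with DMSO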
OPRM1-OPRD1 inv – inverse agonists of MOR-DOR heterodimerization, primary screen, cell-based, luminescence; inhibition, % at 9.3 µM; cell-based MOR-DOR heterodimer luminescence, inverse agonism; Mu-type opioid receptor (Homo sapiens) + Delta-type opioid receptor (Homo sapiens), …; hit rate 0.21% among 340,000; AID 504357, 2011; in the data active = inhibition above about 22%, passing the limit was not always enough;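 also: 0% = cells with DMSO and 100% = wells without cells with DMSO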
HTR5A ag – HTR5A agonists in luminescence cell assay, primary screen, counter-screen for OPRM1-OPRD1 heterodimer agonist project, full-deck HTS. cell-based. activation, % at 9.3 µM. hit rate 0.61% among 340,000; in the data active = activation mostly above about 9.5%, no sharp cut-off; inactive = mostly below about 7.6%;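 also: 0% = cells with vehicle only and 100% = reference agonist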
An asterisk follows results filed as active. Hits are enriched below; roughly 1.1% of the tested compounds scored in any of these assays.

SMILES | MOR-DOR ag | HTR5A inv ctr | OPRM1-OPRD1 inv | HTR5A ag
COc1cc(NC(=O)c2ccccc2)ccc1NC(=O)c1cc2ccccc2o1 | 6 | 13 | -28 | -4
CSc1ccc(/C=C2\C(=N)N3N=C(CC(=O)N4CCOCC4)SC3=NC2=O)cc1 | -2 | -37 | 8 | 12*
Cc1ccc(CN2C(=O)C(Cc3ccccc3)Nc3ncnc(N4CCN(c5ccccc5)CC4)c32)cc1 (stereo not drawn) | -9 | 55* | 51* | -22
CSc1nc(=S)n(-c2ccccc2)c(C)c1C(C)=O | -1 | 10 | 6 | -3
Cc1nc(C(C)NC(=O)c2cc(COc3ccc(C)c(C)c3)on2)c(C)s1 (stereo not drawn) | 6 | -20 | -33 | 1
CN1CCN(S(=O)(=O)c2ccc(Br)c3ccccc23)CC1 | -1 | -41 | 5 | 11*
O=C(Nc1nc2ccc([N+](=O)[O-])cc2s1)C1CCCO1 (stereo not drawn) | -5 | 25 | 26 | -2
COc1cccc(CN(C(=O)c2ccco2)C2CCS(=O)(=O)C2)c1 (stereo not drawn) | -2 | -36 | 8 | 13*
CC(=O)C1=C(O)C(=O)N(Cc2cccnc2)C1c1ccccc1 (stereo not drawn) | 0 | -24 | 3 | -8
Cc1cc(/C=C\c2nc(O)c([N+](=O)[O-])c(=O)[nH]2)c(C)n1-c1ccccc1 | 34* | 13 | -194 | -4
COc1cc(C(=O)NC(=S)Nc2ccccc2N2CCCC2)cc(OC)c1OC | -2 | 13 | 11 | -4
COc1ccc(CN(C(=O)c2ccco2)C2CCS(=O)(=O)C2)cc1 (stereo not drawn) | -2 | 17 | 12 | -7
O=C(N/N=C/c1ccccc1OC(F)F)c1cc(-c2ccncc2)nc2ccccc12 | 1 | -3 | -7 | 12*
COc1ccc(CC(=O)Nc2cccc(-c3nnc(-c4ccc(C)cc4)o3)c2)cc1OC | 20* | -38 | -113 | 17*
CN1C(=O)[C@H]2[C@@H](/C=C/c3ccccc3)N3C(=O)CN(Cc4ccccn4)C(=O)[C@@]3(Cc3ccccc3)[C@H]2C1=O | -3 | 6 | 18 | 2
O=C(C(=O)N1CCN(c2cccc(Cl)c2)CC1)c1cn(CC(=O)N2CCOCC2)c2ccccc12 | -2 | -10 | 12 | 2
CC(C)[C@H](NC(=O)OCc1ccccc1)C(=O)NCc1ccccc1 | -1 | -32 | 7 | 12*
O=C(COc1cccc(Br)c1)N/N=C1\CCCc2ccccc21 | 0 | 3 | 3 | 14*
CC(=O)N1CCN(C(=O)COC(=O)/C=C/c2ccc(C(F)(F)F)cc2)CC1 | -3 | 22 | 10 | 14*
O=C(CC(Cc1ccccc1)C(=O)O)Nc1ccccc1 (stereo not drawn) | -4 | -1 | 18 | 0
CCOc1cc(C(=O)O/N=C(\N)c2ccc([N+](=O)[O-])cc2)cc(OCC)c1OCC | 11 | -41 | -55 | 13*
COc1ccc2cc3cc(C(=O)NCC4COc5ccccc5O4)oc3nc2c1 (stereo not drawn) | 7 | -48 | -37 | 13*
Cc1cc(C(=O)CSc2nc3ccccc3[nH]2)c(C)n1CC1CCCO1 (stereo not drawn) | 18 | -21 | -102 | 13*
O=C(CSC(=S)N1CCOCC1)c1cc2ccccc2oc1=O | -1 | -36 | 5 | 10.0*
CC(=O)OCCNc1cc(Sc2nc3ccccc3[nH]2)c2nonc2c1[N+](=O)[O-] | -6 | -1 | 35* | -6
SMILES | MOR-DOR ag | HTR5A inv ctr | OPRM1-OPRD1 inv | HTR5A ag
CC1Cc2ccccc2N1CC(=O)NC(=O)NC(C)(C)C (stereo not drawn) | 1 | 4 | -3 | -2
CCC1Nc2ncnc(N3CCN(c4ccccc4)CC3)c2N(Cc2ccc(Br)cc2)C1=O (stereo not drawn) | -13 | 79* | 79* | -29
CCOc1cccc2sc(N(CCN(C)C)C(=O)/C=C/c3cccs3)nc12 | 2 | -46 | -10 | 13*
CC1(C)SCC(C(=O)O)NC1=O (stereo not drawn) | -1 | -11 | 6 | 4
COc1cccc(CNC(=O)C(=O)NCC2CCCO2)c1 (stereo not drawn) | 2 | -30 | -11 | 14*
COc1ccc(C(=O)c2no[n+]([O-])c2C(=O)c2ccc(OC)cc2)cc1 | 40* | -56 | -200 | 26*
COc1ccccc1C(c1nnnn1C(C)(C)C)N1CCCc2ccccc21 (stereo not drawn) | 1 | -26 | -6 | 13*
CCOc1ccc(NC(=O)CN(C)Cc2ccc3c(c2)OCO3)cc1S(=O)(=O)N1CCCC1 | -4 | 0 | 14 | 0
COCCNC(=O)Cn1c(=O)oc2cc(S(=O)(=O)N3CC(C)CC(C)C3)ccc21 (stereo not drawn) | -3 | 1 | 15 | 0
COc1cccc(OC)c1-c1nn2c(-c3ccccc3Cl)nnc2s1 | -2 | -5 | 9 | 2
Nc1c(C(=O)NCc2ccco2)nnn1CC(=O)Nc1ccc2c(c1)OCO2 | -1 | -4 | 5 | -5
O=C(O)C1CC=CCC1C(=O)NCCc1cccc(Cl)c1 (stereo not drawn) | 0 | -19 | 0 | 13*
Cc1ccccc1C(=O)N1CCC(C(=O)Nc2ccc(S(=O)(=O)N3CCOCC3)cc2)CC1 | -3 | 13 | 14 | -4
OCCN(CCO)c1cc2c3ccccc3ccc2c2ccccc12 | 14 | -30 | -71 | 8
CCOC(=O)N1CCN(C(=O)CSc2nnc(Cn3c(=O)sc4ccccc43)n2C)CC1 | -2 | -12 | 9 | 4
CCOC(=O)c1ccccc1Nc1cn(C(C)=O)c2ccccc12 | -2 | 8 | 9 | -3
Cc1cccn2c(=O)c3cc(S(=O)(=O)c4ccccc4)c(=N)n(Cc4ccco4)c3nc12 | 2 | -30 | -11 | 12*
CCc1ccccc1NS(=O)(=O)Cc1ccccc1 | -1 | 3 | 7 | -1
O=C1c2cccc3cccc(c23)C(=O)C1(O)O | -9 | 15 | 46* | -4
COc1cc2c(cc1OC)C1(CCCC1)CNC2c1cccc([N+](=O)[O-])c1 (stereo not drawn) | -7 | 38* | 35* | -13
CCC1Nc2ncnc(N3CCN(c4ccccc4)CC3)c2N(Cc2ccc(OC)cc2)C1=O (stereo not drawn) | -12 | 52* | 57* | -16
OCC[C@@H]1C[C@@H](O)[C@H](O)[C@]2(CCCc3ccccc3O2)O1 | -1 | 29 | 7 | -11
CCC1Nc2ncnc(N3CCOCC3)c2N(Cc2ccc(OC)cc2)C1=O (stereo not drawn) | -3 | -4 | 15 | 3
O=C(NC(Cc1ccccc1)C(=O)NC1CC1)OCc1ccccc1 (stereo not drawn) | 1 | 27 | -7 | 12*
CC1=Nc2cc(C(=O)NCCCN3CCOCC3)ccc2Sc2c(C)ccc(C)c21 | -2 | -2 | 9 | 10.0*
SMILES | MOR-DOR ag | HTR5A inv ctr | OPRM1-OPRD1 inv | HTR5A ag
Cc1ccc(S(=O)(=O)N(C)C)cc1NC(=O)COC(=O)/C=C/c1cnc2ccccc2n1 | 1 | -41 | -7 | 14*
Cn1cc(/C=N/NC(=O)c2ccccc2O)c2ccccc21 | -4 | -35 | 22 | 10*
O=C(CCN1C(=O)/C(=C/c2ccccc2)SC1=S)NCCCN1CCOCC1 | 2 | -23 | -14 | 8
CCc1ccc(CNC(=O)C(=O)NCC2CCCO2)cc1 (stereo not drawn) | 1 | -6 | -3 | 2
O=C(Nc1cccc(S(=O)(=O)NC2=NCCC2)c1)c1cc(F)c(F)c(F)c1F | 0 | -7 | -3 | -1
COc1ccc(NC(=O)c2ccccc2NC(=O)c2cccs2)cc1 | 0 | -14 | 1 | -1
Cn1c2ccccc2c(=O)c2c(=O)n(C3CCCCC3)c(-c3ccco3)nc21 | -4 | -48 | 21 | 13*

Screening data deposited in PubChem by The Scripps Research Institute Molecular Screening Center.
